Bioassay records from PubChem BioAssay.
Tgondii IFNg = T. gondii growth inhibition with IFN-gamma, primary screen, cell-based | Toxoplasma gondii growth in IFN-gamma-treated host cells; active compounds read low | activity change, negative = inhibition, % (no concentration beside the values) | hit rate 3.8% among 69,000; in the data active = activity change below about -70%, passing the limit was not always enough;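 also: host cells are HeLa cells infected with Toxoplasma gondii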
* = called active by the depositor; i = inactive; ! = not active in a repeat. The full list was thinned out, with hits kept by preference.

SMILES | Tgondii IFNg
Cc1ccc(N(C(=O)Cc2cccs2)C(C(=O)NC2CCCCC2)c2ccncc2)cc1 (stereo unspecified) | -5
C#CC(C)(C)NC(=O)Cc1csc(SCC)n1 | 4
CC(=O)N[C@@H]1C[C@H](Cc2ccccc2)O[C@H](c2cc(C)cc(F)c2)C1 | 3
CC(C)N1C[C@H]2C[C@@H](CC(=O)NCc3cccs3)O[C@@H]2C1 | 175
O=C(NCc1cccnc1)c1c(O)c2ccccc2[nH]c1=O | 141
CCCCS(=O)(=O)N1CCC(c2nn(C)c(=O)n2-c2ccccc2)CC1 | 2
COc1ccc(-c2nc(Nc3ccc(C)cc3)c3ccccc3n2)cc1 | -43
Cc1ccc2c(=O)c3ccccc3n(CCCN)c2c1C | -87*!
COc1ccc(C(=O)N(c2ccc(F)cc2)C2(C(=O)NCc3ccccc3)CCN(C(C)=O)CC2)cc1 | -5
Cc1nc(-c2ccccn2)nc(SCc2ccccc2)c1Cl | -89*
CCOc1ccc(S(=O)(=O)N2CCc3nc(-c4ccccc4)sc3C2)cc1 | 15
Cc1ccc(-c2[nH]ncc2CNCCc2cccc(F)c2)cc1C | -6
Cc1cccc(C2CN(C(=O)C(C)C)CCO2)n1 (stereo unspecified) | 12
Cc1ccccc1NC(=O)N1CCn2nnc(COc3cccnc3)c2C1 | 7
Cc1ccc(NC(=O)CN2C(=O)CCc3cc(S(=O)(=O)N4CCC(C)CC4)ccc32)cc1C | -99*
COc1ccc(CN(C)C[C@H]2OCCCC[C@H](C)Oc3ccc(NC(=O)C4CCCCC4)cc3C(=O)N([C@@H](C)CO)C[C@@H]2C)cc1 | 271
CCc1ccccc1-c1cccc(N2CCNCC2)n1 | -6
COc1ccc(-c2nc(C)c(CCNS(=O)(=O)c3ccc(-c4ccccc4)cc3)s2)cc1OC | -118*
CC(C)C[C@H](NC(=O)CNC(=O)c1cc(Cl)ccc1Cl)B(O)O | -79*
CCOC(=O)c1csc(-n2nc(C(F)(F)F)cc2-c2ccc(OC)cc2)n1 | 59
Cc1ccccc1S(=O)(=O)N1C[C@@H]2N[C@H](C1)C2c1ccc(-c2cccc(C#N)c2)cc1 (stereo partly specified) | -71*!
OCC1(Cc2ccccc2)CCCN(c2ncccc2Cl)C1 (stereo unspecified) | -44
Cc1ccc(NC(=O)CC(=O)NCCN2CCCC2)cc1Cl | 0
CN1CCN(c2cc(-c3cccnc3)nc3ccccc23)CC1 | -16
COc1ccc(C(=O)N2C[C@H]3[C@@H](c4ccccc42)[C@@H](CO)N3Cc2ccccc2Cl)cc1 | 1
SMILES | Tgondii IFNg
CC(C)CCN1c2nc(Nc3cc(F)c(O)c(F)c3)ncc2N(C)C(=O)C1C (stereo unspecified) | -84*
COc1ccc2cc(-c3nc(CCN(C)C(=O)c4cccn4C)no3)[nH]c2c1 | -39
O=C(c1cccs1)N1CCC(c2nc(-c3ccccn3)ncc2-c2ccncc2)CC1 | 29
CCc1ccccc1Nc1ncnc2c1cnn2-c1cccc(C)c1 | -51
O=C(NC1CCN(c2nc(-c3ccc(Cl)cc3)cs2)CC1)c1ccco1 | 181
Cc1cccc(-c2nc(C)c(CCNC(=O)c3ccc([N+](=O)[O-])cc3)s2)c1 | i
CCOc1ccc(Cc2nccc3cc(OCC)c(OCC)cc23)cc1OCC | -83*
CCc1nnc(NC(=S)NC(=O)c2ccc(-c3ccccc3)cc2)s1 | 245
CN1CCN(C2=Cc3ccccc3Oc3ccc(Cl)cc32)CC1 | 15
Cc1cccc(NC(=O)C(=O)NCCc2csc(-c3ccc(Cl)cc3)n2)c1 | -27
Cc1cc(Nc2cccc(C(=O)NCc3ccccc3-n3ccnc3)c2)nc(C)n1 | -43
CC1=C(C(=O)NC2CCN(Cc3ccccc3)CC2)C2(CCCCC2)OC1=O | -15
C=CCNC(=O)C1(Cc2ccc(-c3ccccc3F)cc2)CCCNC1 (stereo unspecified) | -36
Cc1ccc(C)c(NC(=O)CN2C(=O)CCc3cc(S(=O)(=O)N4CCCC4)ccc32)c1 | 41
O=C(c1cnccn1)N1CCC2(CC1)CN(c1ncc(F)cn1)CCO2 | -20
COc1ccc(F)cc1C(=O)C1CCCN(CCn2c(=O)cc(C)[nH]c2=O)C1 (stereo unspecified) | 8
CCN(Cc1cnn(C)c1)C(=O)c1ccc(-c2ncn[nH]2)cc1 | -4
COCC1CN(Cc2cnn(C)c2)Cc2ncn(C)c21 (stereo unspecified) | 5
CC(=O)O[C@@H]1C[C@H]2C(C)(C)C(=O)C=C[C@]2(C)[C@H]2CC[C@@]3(C)[C@H](c4ccoc4)OC(=O)[C@H]4O[C@]43[C@@]21C | 52
CCN1C(=O)c2cccnc2Sc2cc(CNC(=O)c3cccc4[nH]ccc34)ccc21 | 85
COc1ccc(Cl)cc1S(=O)(=O)N1CCc2nc(-c3ccc(C)cc3)sc2C1 | -63
O=C(c1cc2cccnc2n(Cc2ccc(Cl)cc2)c1=O)N1CCN(c2ccc(F)cc2)CC1 | -98*
Cc1cccc(-c2nc(C)c(CCNC(=O)C(=O)Nc3c(C)cc(C)cc3C)s2)c1 | -79*
S=C(Nc1ccccc1)Nc1ccccn1 | 61
O=S(c1ccc(Cl)cc1)c1ccc(-c2ccccn2)s1 (stereo unspecified) | 27
SMILES | Tgondii IFNg
CCCCn1c(=O)cc(O)c2ccccc21 | -3
Cc1cc(C)c2cc(C#N)c(NCCCn3ccnc3)nc2c1 | -101*
Cc1ccc(F)c(NC(=O)Nc2ccc(-c3cccc4[nH]nc(N)c34)cc2)c1 | -75*
Cc1ccccc1-c1ccc2c(c1)O[C@@H](CN(C)C(=O)Nc1ccc(C(F)(F)F)cc1)[C@H](C)CN([C@@H](C)CO)S2(=O)=O | -100*
Cc1nnsc1C(=O)Nc1cccc(N)c1 | 2
Cc1oc(-c2ccco2)nc1COc1coc(CN2CCOCC2)cc1=O | -2
CC(C)[C@H]1C(=O)N[C@@H](c2ccc(F)cc2)CC=CC[C@H](C)Oc2ccccc2C(=O)N1C (mixture of isomers) | 5
CO[C@@H]1CN(C)C(=O)c2cc(NC(=O)c3ccc(Oc4ccccc4)cc3)ccc2OC[C@H](C)NC[C@@H]1C | -97*
COc1ccc2c3c([nH]c2c1)[C@@H](CO)N(C(=O)c1ccc(F)cc1)CC31CCN(Cc2cccnc2)CC1 | -25
CCCNC(=O)N1CC2(CN(Cc3cccnc3)C2)c2c(n(C)c3cc(OC)ccc23)[C@H]1CO | 16
Cc1ccc(-c2nc(Cn3nnc(C(=O)NCc4ccncc4)c3C)c(C)o2)cc1 | 72
CO[C@H](CN(C)S(=O)(=O)c1ccc(F)cc1)[C@@H](C)CN(Cc1ccccc1Cl)[C@@H](C)CO | 71
O=C(c1cccc(Cl)c1)N1CC[C@H]2[C@@H]1CCN2CC1CC1 | 1
OC(CCN1CCCC1)(c1ccccc1)C1CCCCC1 (stereo unspecified) | -42
COC(=O)[C@@]1(C)CCC[C@]2(C)c3ccc(O)c(C(C)C)c3CCC12 (stereo partly specified) | -76*
COc1ccc2c(c1)NC1(CCN(C(=O)Nc3ccc(Br)c(C)c3)CC1)c1cccn1-2 | 66
CO[C@@H]1CN(C)C(=O)c2cc(NS(=O)(=O)c3cn(C)cn3)ccc2OC[C@@H](C)NC[C@@H]1C | -13
CCOc1ccccc1NC(=O)C(=O)NCCc1sc(-c2ccccc2)nc1C | i
COc1ccc(NC(=O)N2CCC3(CC2)CN(C(=O)c2cccnc2)[C@@H](CO)c2[nH]c4cc(OC)ccc4c23)cc1 | 107
O=C(CSC12CC3CC(CC(C3)C1)C2)N1CC[C@H]2CC[C@@H](C1)N2 | -16
